Consider nine compounds from PubChem BioAssay (NCI).

The panel holds about 83,000 compounds, 20% with a hit somewhere; the sample as a whole holds those more often.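 Compound tested at a single concentration for 48 hours in 96-well plates; a percent growth value below 10 was scored as active.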 Unmarked numbers belong to inactive results. Active and inactive are the calls of the source.

Holding throughout (test): NCI-60 one-dose screen, 48 h (100 = growth as untreated, 0 = no growth, -100 = all killed)
What all share (settings): 10 µM unless noted

Test [1] has as its system SR leukemia.
Test [2] relates to RPMI-8226 leukemia.
In test [3] the test system is OVCAR-8 ovarian.
The subject of test [4] is OVCAR-5 ovarian.
In test [5] the test system is OVCAR-4 ovarian.
The subject of test [6] is SK-OV-3 ovarian.
Test [7] relates to IGROV1 ovarian.
Test [8] concerns OVCAR-3 ovarian.
The test system of test [9] is HS 578T breast.
For test [10], the system named is NCI/ADR-RES ovarian.
Test [11] deals with BT-549 breast.
The test system of test [12] is MDA-MB-435 melanoma.
Test [13] relates to SW-620 colon.
In test [14] the test system is MCF7 breast.
Test [15] has as its system HCT-116 colon.
The subject of test [16] is HCC-2998 colon.
In test [17] the test system is KM12 colon.
For test [18], the system named is T-47D breast.

Consider `C#CCCCCCCC[C@@H]1OC(=O)[C@H]([C@@H](C)CC)NC(=O)[C@@H]([C@@H](C)CC)NC(=O)CC(=O)[C@@H]1C`, for which the growth was 91.2% in [1]; 93.8% in [2]; 99.8% in test [3]; 88% in [4]; 99.3% in [5]; 102% in test [6]. Also, the growth in [7] is 89.1%; in test [8], 103%; in [9], 84.6%; in test [10], 99.2%; in test [11] it was 104%; in test [12], 107%. In addition, the growth in test [13] was 101%; in test [14], 99%; in test [15] it was 94.8%; in [16], 109%; in [17], 105%.

`c1ccc(C(=NNc2nc3ccccc3o2)c2ccccn2)nc1`: the growth in test [1] is 11%; in test [2] it was 6.05% (active); in test [3], 18.7%; in [4], 37.5%; in test [5] it was 21.8%; in test [6], 13.8%. Also, the growth in test [7] is 16.3%; in [8] it was 16.5%; in test [9] it was 44.2%; in [10], -3.58% (active); in test [11] it was 18.7%; in test [12] it was 25.2%. For the same compound, the growth in [13] is 29.7%; in [14], 6.93% (active); in [15] it was 4.99% (active); in test [16], 44.3%; in [17] it was 24.6%.

With `COc1ccc2nc3cc(Cl)ccc3c(NCCCNC(C)=O)c2c1`, the growth was 21% in test [1]; 37.2% in test [2]; 26.8% in test [3]; 39.1% in test [4]; 49.2% in test [5]; 49.7% in test [6]. The growth in [7] was 36.2%; in test [8], 45.8%; in test [9], 60.4%; in [10] it was 41.4%; in [11], 88.7%; in [12], 41.3%. Further, the growth in [13] is 27%; in [14], 15.8%; in test [15] it was 21%; in test [16] it was 50.3%; in [17] it was 30.7%.

As for `CC1=NN(c2cccc(Cl)c2)C(=O)/C1=C\c1cn(-c2nc(N3CCOCC3)nc(N3CCOCC3)n2)c2ccccc12`, the growth in test [1] was 100%; in test [2], 98.3%; in [3] it was 107%; in [4], 103%; in test [5], 105%; in test [6], 109%. The growth in test [7] is 106%; in test [8], 106%; in test [9] it was 104%; in [10], 103%; in test [11] it was 103%; in test [12] it was 100%. For the same compound, the growth is 110% in [13]; 98.9% in [14]; 94.9% in [15]; 104% in test [16]; 107% in test [17].

Consider `Brc1ccc(-c2nc3ccccc3s2)cc1`, for which the growth in test [1] was 86.9%; in test [2], 94.4%; in test [3], 106%; in [4], 90.9%; in test [5], 93.5%; in [6] it was 91.8%. The growth in test [7] was 73.9%; in test [8], 99%; in test [9], 89.6%; in test [10], 99.3%; in [11], 101%; in test [12] it was 105%. Further, the growth in [13] is 94.5%; in test [14] it was 58.7%; in test [15], 89.4%; in test [16], 110%; in test [17], 97.3%.

As for `CCCCCSc1ccc2nc(NC(=O)OCC)sc2c1`, the growth is 34.9% in [1]; 12.8% in test [2]; 43.6% in [3]; 64.3% in test [4]; 28.7% in [5]; 39.1% in test [6]. In addition, the growth was 46.2% in [7]; -7.09% (active) in test [8]; 14.1% in [9]; 11.9% in test [10]; 29.7% in [18]; -47% (active) in [12]. Besides, the growth in [14] is 13.9%; in [15], 26%; in test [16] it was 55%; in [17], 19.7%.

For `O=C(O)c1occ(Cl)c1Cl`, the growth in test [1] is 92.7%; in test [2] it was 100%; in test [3] it was 107%; in [4], 96.5%; in [5], 115%; in test [6], 109%. The growth in test [7] was 120%; in [8], 118%; in test [9], 115%; in [10], 111%; in test [18], 103%; in test [12], 98.5%. Further, the growth in test [13] was 104%; in test [15], 116%; in test [16] it was 104%; in test [17], 110%.

`Cc1nc(NC(=S)Nc2ccc(F)cc2)sc1C(=O)NNC(=S)Nc1ccc(F)cc1`: the growth was 81.6% in test [1]; -16.8% (active) in test [2]; 87.4% in test [3]; 86.3% in test [4]; 42.8% in test [5]; 94% in test [6]. Besides, the growth in test [7] is 51.7%; in test [8], 56.6%; in test [9], 72.4%; in [10], 78.1%; in [18] it was 35.6%; in [12], 71.5%. The growth is 86.7% in [13]; 72.2% in test [14]; 44.9% in test [15]; 68.4% in test [16]; 76.6% in test [17].

On to `CCCOC(=O)c1c(C)n(C)c2scc[n+]12`, for which the growth in test [1] was 13.6%; in test [2], 54.8%; in [3], 72.8%; in test [4], 75.1%; in test [5], 73.8%; in [6], 93.9%. For the same compound, the growth in test [7] is 15.9%; in test [8], 71.2%; in [9], 77.6%; in test [10], 78.9%; in test [11] it was 80.5%; in test [12], 90.9%. Moreover, the growth in [13] is 77.8%; in test [14], 96.7%; in test [15] it was 70.3%; in test [16], 184%; in test [17], 74%.
